Laboratory results reported in PubChem BioAssay (NCATS).
Several values for one entry are separate records, joined by “and”; a condition that tells them apart may be missing. Equal entries are not always repeated. Results filed as inconclusive are left out. A call without a number means that no potency is given here. Activity calls are given as the source filed them. Unless noted, the call rests on the fitted dose curve; in most records, active means well fitted curve in the direction sought with a large enough effect; inconclusive means small, poorly fitted or top-dose-only effect, or another doubt; inactive means no such curve, though single readings can be large; an effect the other way counts as inactive or inconclusive.

Key:
[1] = molecular target: Vitamin D3 receptor (Homo sapiens) (UniProt P11473); experiment: qHTS assay for small molecule agonists of vitamin D receptor signaling (AID 588543; calls by dose curve)
Procedure, shortened: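 GeneBLAzer VDR-UAS-bla HEK293T cells in 2% charcoal-stripped FBS medium were dosed with compound titrations for 16 h at 37 °C; CCF4 β-lactamase readout (405 nm ex, 460/530 nm em). EC50 and efficacy from Hill fits, normalized to 50 nM calcitriol (100%) and DMSO (0%).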

[2] = molecular target: Thyroid hormone receptor beta (Homo sapiens) (UniProt P10828); experiment: qHTS assay for small molecule agonists of thyroid hormone receptor beta signaling (AID 588545; calls by dose curve)
Procedure, shortened: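 Cells (2500/well) were seeded, incubated 4 hrs at 37 C, dosed with a compound series, incubated 18 hrs, loaded with CCF4 dye for 2 hrs at RT, then read for fluorescence. Data were scaled between DMSO (0%) and 10 nM T3 (100%).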

[3] = qHTS assay for small molecule antagonists of retinoid X receptor alpha signaling (AID 588546; active means well fitted inhibition curve with a large enough effect in the signal ratio, with a control signal flat, not every such curve was filed as active; the % refers to the signal ratio;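 further: cells stimulated with 9-cis-retinoic acid as agonist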); settings: HEK293T RXRa-UAS-bla, beta-lactamase ratio, antagonist mode; measured here: W530 green channel, cytotoxicity proxy
Procedure, shortened: (§1)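 Beta-lactamase reporter inhibition, read as CCF4 fluorescence ratio (ex 405, em 460/530 nm) after 2 h at RT. HEK293T UAS-bla cells, 2500/well, were stimulated with 9-cis-RA at 500 or 100 nM final alongside test compound for 18 h at 37 C.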

[4] = molecular target: Retinoic acid receptor RXR-alpha (Homo sapiens) (UniProt P19793); experiment: as above; settings: HEK293T RXRa-UAS-bla, beta-lactamase ratio, antagonist mode
Procedure, shortened: as §1

[5] = molecular target: Thyroid hormone receptor beta (Homo sapiens) (UniProt P10828); experiment: qHTS assay for small molecule antagonists of thyroid hormone receptor beta signaling (AID 588547; active means well fitted inhibition curve with a large enough effect in the signal ratio, with a control signal flat, not every such curve was filed as active; the % refers to the signal ratio;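 further: cells stimulated with 0.4 nM T3 agonist during compound exposure; series mostly up to about 77 µM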); settings: TR-UAS-bla HEK293, beta-lactamase ratio, antagonist mode, 18 h
Procedure, shortened: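 TR-UAS-bla GripTite HEK293 cells in 2% charcoal/dextran FBS medium were preincubated 4 h at 37 C, given compound (0.59 nM to 92 uM) plus 0.4 nM T3 (final) for 18 h, then CCF4 for 2 h at RT; Hill fit gave IC50.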

[6] = molecular target: Voltage-gated inwardly rectifying potassium channel KCNH2 (Homo sapiens) (UniProt Q12809); experiment: qHTS Assay for Small Molecule Inhibitors of the Human hERG Channel Activity (AID 588834);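 further: top concentration of the series differs between compounds; lower thallium flux fluorescence means stronger hERG block; nearly all actives have a fitted effect of over 50% in size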
Procedure, shortened: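 In hERG-transduced U2OS cells, dye-loaded for 1 hr at room temperature in dark, test compounds incubated 10 min at 37 °C before thallium stimulation. AC50 values derived by Hill modelling of concentration-response.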

[7] = qHTS assay for small molecule disruptors of the mitochondrial membrane potential - 1 hr assay (AID 651754; calls by dose curve; further: nearly all actives have a fitted effect of over 35% in size)
Procedure, shortened: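 Read-out: dye fluorescence at 490 nm ex/535 nm em (monomers) and 540 nm ex/590 nm em (aggregates) in HepG2 cells. Compound exposure 1 hr at 37C, followed by 30 min dye loading.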

[8] = qHTS assay for small molecule disruptors of the mitochondrial membrane potential - 5 hr assay (AID 651755; calls by dose curve; further: nearly all actives have a fitted effect of over 40% in size)
Procedure, shortened: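 Seed HepG2 overnight, add compound, incubate 5 hr at 37C and 5% CO2, stain 30 min with Mito-MPS, then measure monomer (490/535 nm) and aggregate (540/590 nm) fluorescence.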

[9] = molecular target: Tumor necrosis factor (Homo sapiens) (UniProt P01375); experiment: qHTS assay to identify small molecules that stimulate Tumor Necrosis Factor-alpha (TNF-alpha) secretion (AID 651757; active means well fitted curve in the direction sought with a large enough effect in the signal ratio; the % refers to the signal ratio)
Procedure, shortened: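 THP-1 cells, 3000/well; compound 17 hrs, 37 C; add cryptate/XL665 anti-TNF-alpha antibody pair; 3 hr RT; TR-FRET (HTRF) read of secreted TNF-alpha. Quantitative HTS format.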

[10] = qHTS assay for environmental chemicals that activate the Aryl hydrocarbon Receptor (AhR) signaling pathway (AID 651777); settings: 1A2-DRE human hepatoma cells, luciferase, 24 h; activation: stronger effect = higher value; further: nearly all actives have a fitted effect of over 15% in size
Procedure, shortened: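 Measured luciferase activity, read 30 min after One-Glo addition at room temperature, from human hepatoma cells bearing a dioxin response element–CYP1A2 promoter reporter and exposed to compound for 24 hr at 37 C.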

[11] = molecular target: Peroxisome proliferator-activated receptor alpha (Homo sapiens) (UniProt Q07869); experiment: qHTS assay for small molecule agonists of the peroxisome proliferator-activated receptor alpha (PPARalpha) signaling pathway (AID 651778); settings: PathHunter PPARalpha complementation, chemiluminescence, 6 h; stronger effect = higher value
Procedure, shortened: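 Cells plated at 2,000/well and held overnight at 37 C, 5% CO2, then compound added by pin tool for 6 hr; after PathHunter detection reagent and 60 min at room temperature, chemiluminescence from enzyme complementation was read.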

[12] = molecular target: Nuclear receptor ROR-gamma (Homo sapiens) (UniProt P51449); experiment: qHTS assay for small molecule antagonists of the retinoid-related orphan receptor gamma (ROR-gamma) signaling pathway (AID 651802);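 further: CHO cells with doxycycline-induced ROR-gamma expression; luciferase reporter luminescence driven by ROR response element; series mostly up to about 92 µM; nearly all actives have a fitted effect of over 60% in size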
Procedure, shortened: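 Luciferase read-out: ONE-Glo luminescence after 30 min at room temperature, following 16hr doxycycline induction at 37C, 5% CO2 of CHO cells with TET-inducible ROR and RORE-LUC reporter; decreased luminescence = reduced reporter activity.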

[13] = qHTS assay for small molecule agonists of the antioxidant response element (ARE) signaling pathway measured by Nrf2-dependant transcriptional activity (AID 720636; active means well fitted curve in the direction sought with a large enough effect in the repeat runs; an effect the other way counts as inactive or inconclusive;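 further: HepG2 cells with an ARE-driven luciferase reporter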)
Procedure, shortened: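 In HepG2 cells engineered with an Nrf2-responsive luciferase gene, ARE induction was quantified as luminescence after 16 hr compound treatment at 37 C.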

[14] = qHTS assay for small molecule antagonists of the retinoid-related orphan receptor gamma (ROR-gamma) signaling pathway - cell viability counter screen (AID 720652; active means well fitted curve in the direction sought with a large enough effect in the repeat runs; an effect the other way counts as inactive or inconclusive;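 further: CHO reporter cells with doxycycline-induced ROR-gamma expression; series mostly up to about 92 µM; compound exposure lasted 16 hr before ATP read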)
Procedure, shortened: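 CHO RORE-LUC/TET-ROR line, 1,000 cells/well, 37 C 5% CO2 5 hr; cpd or DMSO + doxycycline induction, 16 hr. CellTiter-Glo, 30 min RT, luminescence = ATP content.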

[15] = qHTS assay for small molecule agonists of the antioxidant response element (ARE) signaling pathway measured by Nrf2-dependant transcriptional activity - cell viability counter screen (AID 720653; active means well fitted curve in the direction sought with a large enough effect in the repeat runs; an effect the other way counts as inactive or inconclusive); settings: ARE-bla HepG2 viability, CellTiter-Glo ATP luminescence, 16 h; stronger effect = lower value
Procedure, shortened: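 ARE-bla HepG2 cells (2,000/well) rested 5 hrs at 37C/5% CO2, then exposed to compounds in DMSO for 16 hrs. Viability was read in the same wells as intracellular ATP by luminescence, 30 min at room temperature after reagent addition.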

[16] = qHTS assay for cell viability of HEK293 cells (AID 743288); settings: ATP luminescence (CellTiter-Glo), 18 h; max response: stronger effect = lower value; further: nearly all actives have a fitted effect of over 50% in size
Procedure, shortened: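 After 18 h compound exposure at 37 C, parental HEK293 cells (2,000/well) are lysed with CellTiter-Glo and luminescence is read following 30 min at room temperature.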

[17] = qHTS assay for cell viability of the p53RE-bla HCT-116 cell line (AID 743292); further: potency means the concentration at half of the fitted maximal effect; nearly all actives have a fitted effect of over 55% in size
Procedure, shortened: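 Intracellular ATP of p53RE-bla HCT-116 cells measured by luciferase luminescence following 16 h compound incubation at 37 C; DMSO-only wells served as vehicle controls.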

[18] = molecular target: Rap guanine nucleotide exchange factor 3 (Homo sapiens) (UniProt O95398); experiment: Confirmatory qHTS for agonist of cAMP-regulated guanine nucleotide exchange factor 3 (EPAC1) (AID 1645881);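 further: EPAC1 catalysed release of BODIPY-GDP from Rap1B seen as fluorescence loss; nearly all actives have a fitted effect of over 75% in size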
[19] = molecular target: Rap guanine nucleotide exchange factor 4 (Homo sapiens) (UniProt Q8WZA2); experiment: Confirmatory qHTS for agonist of cAMP-regulated guanine nucleotide exchange factor 4 (EPAC2) (AID 1645884);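 further: nucleotide exchange releases bodipy-GDP from Rap1 and this lowers its fluorescence; nearly all actives have a fitted effect of over 65% in size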
[20] = molecular target: Rap guanine nucleotide exchange factor 4 (Homo sapiens) (UniProt Q8WZA2); experiment: Confirmatory qHTS for antagonist of cAMP-regulated guanine nucleotide exchange factor 4 (EPAC2) (AID 1645885); further: potency means the concentration at half of the fitted maximal effect; nearly all actives have a fitted effect of over 25% in size
[21] = molecular target: Rap guanine nucleotide exchange factor 3 (Homo sapiens) (UniProt O95398); experiment: Counterscreen qHTS for antagonist of cAMP-regulated guanine nucleotide exchange factor 3 (EPAC1) (AID 1645888);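 further: fluorescence loss as bound BODIPY-GDP is released from Rap1B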
Procedure, shortened: (§2)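 Measured: fluorescence of BODIPY-GDP bound to Rap1B, which falls as exchange proceeds. Conditions include 50 uM competing GDP, 5 and 30 min reads, and a later cAMP challenge for antagonist detection.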

[22] = molecular target: Rap guanine nucleotide exchange factor 3 (Homo sapiens) (UniProt O95398); experiment: Counterscreen qHTS for agonist of cAMP-regulated guanine nucleotide exchange factor 3 (EPAC1) (AID 1645889); further: nearly all actives have a fitted effect of over 40% in size
Procedure, shortened: as §2

[23] = molecular target: Nuclear receptor subfamily 1 group I member 2 (Rattus norvegicus) (UniProt Q9R1A7); experiment: qHTS assay for small molecule activators of the rat pregnane X receptor (rPXR) signaling pathway (AID 651751; call rule not given here); settings: rPXR reporter cells, luciferase (One-Glo), 24 h
[24] = qHTS assay for small molecule activators of the human pregnane X receptor (PXR) signaling pathway (AID 720659; call rule not given here)

Chain of Thyroid hormone receptor beta (Homo sapiens) (P10828 whole entry, looked up): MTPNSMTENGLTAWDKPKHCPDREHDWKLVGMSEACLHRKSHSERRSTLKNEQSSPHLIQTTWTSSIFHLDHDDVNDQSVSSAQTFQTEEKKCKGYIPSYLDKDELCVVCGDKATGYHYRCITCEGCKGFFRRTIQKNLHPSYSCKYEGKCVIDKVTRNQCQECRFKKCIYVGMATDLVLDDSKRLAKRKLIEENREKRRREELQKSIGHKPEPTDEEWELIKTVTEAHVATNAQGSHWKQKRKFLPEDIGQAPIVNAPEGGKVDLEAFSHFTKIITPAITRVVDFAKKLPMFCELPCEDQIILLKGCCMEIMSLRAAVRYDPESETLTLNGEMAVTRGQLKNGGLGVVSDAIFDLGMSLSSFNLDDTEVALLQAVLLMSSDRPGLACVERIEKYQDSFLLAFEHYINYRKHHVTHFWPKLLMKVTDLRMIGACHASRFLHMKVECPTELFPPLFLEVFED
Chain of Rap guanine nucleotide exchange factor 4 (Homo sapiens) (Q8WZA2 whole entry, looked up): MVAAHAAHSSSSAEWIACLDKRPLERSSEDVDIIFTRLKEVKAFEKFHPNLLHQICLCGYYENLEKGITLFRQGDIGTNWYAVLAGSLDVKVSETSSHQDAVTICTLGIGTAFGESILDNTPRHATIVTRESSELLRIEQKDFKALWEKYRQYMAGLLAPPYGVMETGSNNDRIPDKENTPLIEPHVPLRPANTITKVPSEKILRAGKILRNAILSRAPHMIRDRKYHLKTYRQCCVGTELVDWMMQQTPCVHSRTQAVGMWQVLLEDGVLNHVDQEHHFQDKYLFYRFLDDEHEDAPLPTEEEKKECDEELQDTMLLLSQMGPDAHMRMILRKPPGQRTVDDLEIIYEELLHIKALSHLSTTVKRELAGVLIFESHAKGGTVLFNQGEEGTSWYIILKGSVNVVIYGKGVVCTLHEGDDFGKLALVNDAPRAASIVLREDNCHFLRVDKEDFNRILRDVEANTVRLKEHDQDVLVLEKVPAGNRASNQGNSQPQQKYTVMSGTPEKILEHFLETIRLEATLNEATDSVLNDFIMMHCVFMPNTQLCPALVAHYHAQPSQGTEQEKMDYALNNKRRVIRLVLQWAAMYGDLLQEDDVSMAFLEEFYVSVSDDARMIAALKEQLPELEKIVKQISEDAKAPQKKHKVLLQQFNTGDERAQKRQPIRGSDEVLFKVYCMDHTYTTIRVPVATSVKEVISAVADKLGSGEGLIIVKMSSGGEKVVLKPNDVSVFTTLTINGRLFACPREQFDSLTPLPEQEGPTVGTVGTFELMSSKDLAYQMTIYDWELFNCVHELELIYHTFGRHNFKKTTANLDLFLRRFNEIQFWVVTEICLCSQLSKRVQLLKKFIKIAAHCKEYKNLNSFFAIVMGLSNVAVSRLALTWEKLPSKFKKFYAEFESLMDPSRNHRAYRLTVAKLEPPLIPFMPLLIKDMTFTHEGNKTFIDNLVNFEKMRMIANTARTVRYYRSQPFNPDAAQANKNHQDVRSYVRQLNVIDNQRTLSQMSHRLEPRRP
Chain of Rap guanine nucleotide exchange factor 3 (Homo sapiens) (O95398 whole entry, looked up): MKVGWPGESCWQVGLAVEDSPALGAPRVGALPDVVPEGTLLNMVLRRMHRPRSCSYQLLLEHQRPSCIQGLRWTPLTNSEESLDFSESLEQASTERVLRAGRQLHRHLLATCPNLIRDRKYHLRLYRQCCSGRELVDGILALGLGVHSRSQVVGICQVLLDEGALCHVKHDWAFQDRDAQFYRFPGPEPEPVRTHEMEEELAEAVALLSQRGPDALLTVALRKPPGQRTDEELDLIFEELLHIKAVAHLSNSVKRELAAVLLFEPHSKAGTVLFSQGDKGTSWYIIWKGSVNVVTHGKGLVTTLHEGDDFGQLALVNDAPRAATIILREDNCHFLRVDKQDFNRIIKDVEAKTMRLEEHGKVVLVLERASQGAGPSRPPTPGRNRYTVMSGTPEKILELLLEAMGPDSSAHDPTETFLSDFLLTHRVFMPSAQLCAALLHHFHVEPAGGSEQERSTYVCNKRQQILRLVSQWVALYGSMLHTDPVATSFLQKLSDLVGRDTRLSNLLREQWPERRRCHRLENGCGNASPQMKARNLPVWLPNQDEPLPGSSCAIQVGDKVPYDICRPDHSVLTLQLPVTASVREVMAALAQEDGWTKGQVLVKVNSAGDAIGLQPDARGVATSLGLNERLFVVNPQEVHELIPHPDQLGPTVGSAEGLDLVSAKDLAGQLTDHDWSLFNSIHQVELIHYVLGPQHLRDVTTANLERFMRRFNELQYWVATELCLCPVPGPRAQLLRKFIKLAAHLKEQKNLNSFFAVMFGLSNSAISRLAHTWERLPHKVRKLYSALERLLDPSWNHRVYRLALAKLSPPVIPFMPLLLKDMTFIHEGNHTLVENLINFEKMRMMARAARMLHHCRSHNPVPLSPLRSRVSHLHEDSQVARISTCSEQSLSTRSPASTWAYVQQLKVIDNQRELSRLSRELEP
Chain of Peroxisome proliferator-activated receptor alpha (Homo sapiens) (Q07869 whole entry, looked up): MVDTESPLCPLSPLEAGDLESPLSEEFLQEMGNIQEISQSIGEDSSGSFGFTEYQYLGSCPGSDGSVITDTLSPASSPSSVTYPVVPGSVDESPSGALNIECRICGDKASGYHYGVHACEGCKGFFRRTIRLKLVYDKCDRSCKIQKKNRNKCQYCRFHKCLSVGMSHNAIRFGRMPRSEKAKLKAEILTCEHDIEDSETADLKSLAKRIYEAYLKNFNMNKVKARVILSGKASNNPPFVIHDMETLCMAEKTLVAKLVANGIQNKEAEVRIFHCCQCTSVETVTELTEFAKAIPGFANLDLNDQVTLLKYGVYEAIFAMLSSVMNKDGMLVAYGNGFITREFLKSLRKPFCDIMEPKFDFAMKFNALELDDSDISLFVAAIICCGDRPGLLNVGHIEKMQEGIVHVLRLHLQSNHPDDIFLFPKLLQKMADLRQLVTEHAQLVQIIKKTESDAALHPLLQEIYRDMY
Chain of Nuclear receptor subfamily 1 group I member 2 (Rattus norvegicus) (Q9R1A7 whole entry, looked up): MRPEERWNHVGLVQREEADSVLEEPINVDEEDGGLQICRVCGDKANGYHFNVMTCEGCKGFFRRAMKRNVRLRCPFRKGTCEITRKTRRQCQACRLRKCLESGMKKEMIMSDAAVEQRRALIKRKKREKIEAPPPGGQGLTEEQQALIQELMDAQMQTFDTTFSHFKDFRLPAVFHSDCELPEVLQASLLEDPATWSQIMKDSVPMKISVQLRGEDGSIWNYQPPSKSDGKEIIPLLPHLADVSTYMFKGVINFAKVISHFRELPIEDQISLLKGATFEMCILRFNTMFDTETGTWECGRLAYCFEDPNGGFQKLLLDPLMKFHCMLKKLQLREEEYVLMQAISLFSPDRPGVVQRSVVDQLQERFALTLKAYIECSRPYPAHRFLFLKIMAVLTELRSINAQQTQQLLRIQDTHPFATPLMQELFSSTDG
Chain of Retinoic acid receptor RXR-alpha (Homo sapiens) (P19793 whole entry, looked up): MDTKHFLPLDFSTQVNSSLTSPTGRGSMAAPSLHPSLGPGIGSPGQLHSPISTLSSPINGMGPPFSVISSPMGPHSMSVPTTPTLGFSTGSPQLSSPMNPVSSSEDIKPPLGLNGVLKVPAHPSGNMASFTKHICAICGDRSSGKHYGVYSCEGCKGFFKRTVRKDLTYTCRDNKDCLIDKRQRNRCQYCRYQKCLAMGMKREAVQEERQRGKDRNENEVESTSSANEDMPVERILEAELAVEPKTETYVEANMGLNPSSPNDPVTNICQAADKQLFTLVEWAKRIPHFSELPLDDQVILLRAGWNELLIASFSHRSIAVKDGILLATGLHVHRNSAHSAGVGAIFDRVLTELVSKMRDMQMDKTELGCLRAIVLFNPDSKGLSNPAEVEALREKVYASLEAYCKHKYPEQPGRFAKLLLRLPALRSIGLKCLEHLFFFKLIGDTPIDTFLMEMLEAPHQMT
Chain of Voltage-gated inwardly rectifying potassium channel KCNH2 (Homo sapiens) (Q12809 whole entry, looked up): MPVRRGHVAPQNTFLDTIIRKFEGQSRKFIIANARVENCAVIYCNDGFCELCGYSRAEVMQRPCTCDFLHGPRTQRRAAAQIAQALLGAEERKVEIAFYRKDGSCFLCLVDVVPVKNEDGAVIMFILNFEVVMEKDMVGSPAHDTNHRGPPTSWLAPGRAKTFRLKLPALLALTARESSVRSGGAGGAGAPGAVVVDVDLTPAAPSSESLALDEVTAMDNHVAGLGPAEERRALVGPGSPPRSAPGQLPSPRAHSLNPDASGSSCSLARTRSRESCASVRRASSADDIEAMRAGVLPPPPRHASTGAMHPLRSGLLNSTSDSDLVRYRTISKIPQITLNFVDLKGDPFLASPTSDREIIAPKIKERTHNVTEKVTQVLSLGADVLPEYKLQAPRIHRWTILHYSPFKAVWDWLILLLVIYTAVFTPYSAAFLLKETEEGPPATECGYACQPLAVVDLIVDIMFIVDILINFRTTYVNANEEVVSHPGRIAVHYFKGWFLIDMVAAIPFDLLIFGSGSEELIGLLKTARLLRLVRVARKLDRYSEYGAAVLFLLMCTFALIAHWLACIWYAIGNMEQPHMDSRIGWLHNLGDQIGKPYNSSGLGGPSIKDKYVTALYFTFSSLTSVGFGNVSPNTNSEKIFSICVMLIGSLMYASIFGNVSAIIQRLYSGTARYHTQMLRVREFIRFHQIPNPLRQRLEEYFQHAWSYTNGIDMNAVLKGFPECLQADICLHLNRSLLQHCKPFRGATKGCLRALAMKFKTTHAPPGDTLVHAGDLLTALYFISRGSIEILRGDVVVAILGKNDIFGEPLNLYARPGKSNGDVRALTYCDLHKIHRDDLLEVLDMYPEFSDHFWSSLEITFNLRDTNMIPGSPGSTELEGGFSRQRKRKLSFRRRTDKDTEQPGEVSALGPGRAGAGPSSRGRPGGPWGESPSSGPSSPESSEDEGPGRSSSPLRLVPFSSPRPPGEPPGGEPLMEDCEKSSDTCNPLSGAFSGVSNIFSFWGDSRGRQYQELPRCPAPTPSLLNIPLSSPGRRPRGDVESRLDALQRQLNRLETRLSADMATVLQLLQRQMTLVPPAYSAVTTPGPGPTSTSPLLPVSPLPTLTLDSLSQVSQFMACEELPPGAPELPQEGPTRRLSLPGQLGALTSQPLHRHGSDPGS

In the case of `Clc1cc(Cl)c(-c2cc(Cl)c(Cl)cc2Cl)cc1Cl`, the outcome [1] is reported as “inactive”, the outcome [2] is reported as “inactive” and the max response [3] is reported as 9.9%. The max response [4] was 12.5% (inactive), the activity change % (negative = inhibition) [5] was -3% (inactive) and 18.9% (inactive) and the Potency [6] was “inactive”. For the same molecule, the Potency [7] was “inactive”, the Potency [8] was “inactive” and the outcome [9] was “inactive”. For the same molecule, the activation [10] was -0.0322% (inactive) and 0.521% (inactive), the max response [11] was -1.16% (inactive) and 9.79% (inactive) and the Potency [12] was “inactive”. For the same molecule, the outcome [13] was “inactive”, the Potency [14] was “inactive” and the max response [15] was -2.79% (inactive) and -2.97% (inactive). The max response [16] was -28.5% (inactive) and -15.8% (inactive), the Potency [17] was 44.7 µM (active) and the Potency [18] was “inactive”. For the same molecule, the Potency [19] was “inactive”, the Potency [20] was 4.78 µM (active) and the outcome [21] was “inactive”. For the same molecule, the Potency [22] was “inactive”, the max response [23] was 2.83% (inactive) and 5.76% (inactive) and the outcome [24] was “inactive”.
